From PubChem BioAssay
An excerpt weighted towards active compounds, which were near 4% of everything screened.
HIF-2a block = inhibitors of HIF-2a; 786-0 RCC cells HIF-2a reporter, luciferase luminescence, overnight; 360,000 compounds, 0.72% hits; inhibition, % at 18.8 µM;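 active = inhibition of the luminescence signal of 40% or more relative to plate controls, in a single-dose primary screen at 18.75 µM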
TWEAK Fn14 block = inhibitors of TWEAK-Fn14 interaction signaling; 360,000 compounds, 2% hits; inhibition, % at 10 µM; TWEAK-stimulated Fn14 reporter cells, luciferase luminescence, 8 h; in the data active = inhibition above about 50%
KKLEB tox = counter-screen for CF NF-kB inhibitors: cytotoxicity; KKLEB CF airway cells viability, ATPlite luminescence, overnight; hits give low values; cells stimulated with P. aeruginosa culture filtrate; activity change (cytotoxicity), % at 5 µM; 360,000 compounds, 0.36% hits; AID 602141;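 active = corrected activity change at or below -50% at 5 µM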
CF NFkB inh = inhibitors of cystic fibrosis induced NF-kB; inhibition, % at 5 µM; 360,000 compounds, 0.86% hits; KKLEB NF-kB-GFP reporter, PAF-induced, GFP fluorescence overnight;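 active = at least 50% inhibition at 5 µM, scaled per plate between neutral and stimulator controls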;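 note: PAF is a Pseudomonas aeruginosa culture filtrate used as stimulus; plate controls were PAF-stimulated DMSO wells for no effect and unstimulated DMSO wells for full effect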
TROY NFkB inh = TROY signaling inhibition; Q293 LMP1-TROYcd NF-kB luciferase reporter, 4 h; inhibition, % at 10 µM; 360,000 compounds, 0.98% hits;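 active = compounds whose plate-normalised and pattern-corrected inhibition of the luciferase reporter signal at the single screening dose is 50% or more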
Peg3 promoter = inhibitors of Peg3 promoter; HeLa PEG-Prom luciferase reporter, luminescence, overnight; inhibition, % at 20 µM; 360,000 compounds, 1.7% hits; AID 588405;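 active = inhibition of at least 50% at 20 µM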
Mdm2-MdmX confirm = confirmation of inhibitors of human Mdm2/MdmX interaction, set 2. 740 compounds, 99% hits. shares compounds with HIF-2a block. AID 504601. SaOS-2 split-luciferase Mdm2/MdmX complementation, luminescence. inhibition, % at 8 µM;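 active = mean inhibition of the luminescence signal across two replicates at or above 26 percent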
Target sequence (O15151 whole entry, looked up): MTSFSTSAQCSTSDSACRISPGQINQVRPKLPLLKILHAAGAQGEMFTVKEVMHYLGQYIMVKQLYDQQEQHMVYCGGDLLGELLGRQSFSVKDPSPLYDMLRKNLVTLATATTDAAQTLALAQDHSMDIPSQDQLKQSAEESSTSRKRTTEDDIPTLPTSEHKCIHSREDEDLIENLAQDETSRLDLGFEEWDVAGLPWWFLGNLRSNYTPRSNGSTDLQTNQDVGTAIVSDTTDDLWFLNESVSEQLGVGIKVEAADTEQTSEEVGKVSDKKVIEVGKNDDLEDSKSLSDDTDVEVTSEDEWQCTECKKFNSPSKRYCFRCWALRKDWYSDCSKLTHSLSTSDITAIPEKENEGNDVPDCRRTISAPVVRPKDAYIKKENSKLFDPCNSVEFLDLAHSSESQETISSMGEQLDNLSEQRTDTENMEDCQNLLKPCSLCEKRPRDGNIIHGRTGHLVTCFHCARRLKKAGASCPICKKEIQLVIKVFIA
Target sequence (Q00987 whole entry, looked up): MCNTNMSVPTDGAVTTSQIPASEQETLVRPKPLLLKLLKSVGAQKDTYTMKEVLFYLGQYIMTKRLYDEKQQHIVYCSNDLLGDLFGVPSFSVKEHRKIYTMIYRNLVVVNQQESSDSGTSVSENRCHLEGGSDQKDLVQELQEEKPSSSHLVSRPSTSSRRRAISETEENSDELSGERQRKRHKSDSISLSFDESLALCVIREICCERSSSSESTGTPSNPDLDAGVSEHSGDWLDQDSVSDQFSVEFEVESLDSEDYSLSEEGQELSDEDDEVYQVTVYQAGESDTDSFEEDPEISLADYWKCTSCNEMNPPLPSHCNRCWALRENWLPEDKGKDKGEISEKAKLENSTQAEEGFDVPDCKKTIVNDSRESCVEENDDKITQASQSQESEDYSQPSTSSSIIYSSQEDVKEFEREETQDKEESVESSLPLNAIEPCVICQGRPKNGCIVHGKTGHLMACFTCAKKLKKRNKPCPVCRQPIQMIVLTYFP
HIF-2a inh conf = HIF-2a inhibition, single concentration confirmation; 786-0 RCC cells, HIF-2a luciferase reporter luminescence, overnight; inhibition, % at 18.8 µM; AID 651580; 1,800 compounds, 56% hits; shares compounds with HIF-2a block;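 active = mean inhibition across four replicates of at least 40 percent at the single tested concentration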
HIF-1a cs = inhibits HIF-1a reporter, a counter-screen for HIF-2a inhibitors; shares compounds with HIF-2a block; MiaPaCa-2 HIF-1a luciferase reporter, desferoxamine, overnight; inhibition, % at 18.8 µM; 1,800 compounds, 72% hits; AID 651589;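 active = mean inhibition of the reporter signal across four replicates at the single tested dose of 50% or more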
The depositor's hits bear a star; nt = not tested or not shown.

SMILES	HIF-2a block	TWEAK Fn14 block	KKLEB tox	CF NFkB inh	TROY NFkB inh	Peg3 promoter	HIF-2a inh conf	HIF-1a cs	others
O=P(C(=NCCO)NO)(N1CCOCC1)N1CCOCC1	4.6	-17.4	-2.4	-0.2	-7.9	7.4	nt	nt
CC1=C(C(=O)N(C(C)C)C(C)C)CC(CC(=O)NC2CCCC2)C(=O)N1Cc1ccccc1 (stereo not drawn)	7.8	-3.1	5.0	1.7	3.6	1.4	nt	nt
CCc1csc(CNC(=O)C2CCC(=O)N(Cc3cccc(F)c3)C2)n1 (stereo not drawn)	4.3	3.0	12.7	4.4	-10.3	1.0	nt	nt
CC(=O)Nc1ccc(Nc2nc(C)c([N+](=O)[O-])c(N(C)c3ccccc3)n2)cc1	80.6*	-0.7	-6.2	0.6	42.6	29.4	91.8*	93.5*
O=C1CCCC2=C1CC(C(=O)OCc1ccccc1)C(=O)N2Cc1ccccc1 (stereo not drawn)	7.7	7.6	-1.4	2.3	4.4	-6.1	nt	nt
COc1ccc(-c2cnc3c(NC(C)=O)cc(-c4ccc(C(=O)N5CCOCC5)cc4)cn23)cc1OC	41.4*	-25.6	13.0	-5.0	8.5	30.3	22.5	31.4
Cc1nc(NC(=O)c2ccc([N+](=O)[O-])cc2Cl)sc1C(=O)N(C)C	2.9	12.1	6.3	0.5	6.1	-0.3	nt	nt
O=C1NC(=S)SC1=Cc1ccc2c(c1)OCO2	-137.1	-4.2	-23.8	38.8	0.1	-78.2	nt	nt
COc1cccc(-c2cc(C(=O)N3CCCCC3C)no2)c1 (stereo not drawn)	-161.2	11.5	9.0	2.8	-40.4	-164.3	nt	nt
COc1ccc(NC(=O)/C(C#N)=C/c2ccc(Sc3nncn3C)c([N+](=O)[O-])c2)cc1	43.2*	12.8	-0.4	12.4	6.3	26.2	23.9	21.1
Cc1cccc(C(C#N)c2nc3ccccc3nc2C(F)(F)F)c1 (stereo not drawn)	8.8	-12.3	-8.4	12.9	-24.8	20.6	nt	nt
COc1ccc(C2c3ccc(O)cc3Oc3ncn4nc(-c5cccnc5)nc4c32)cc1OC (stereo not drawn)	51.8*	18.0	-12.4	17.4	34.8	49.2	37.3	56.6*
COc1ccc(NC(=O)c2cc(CC(C)C)nc3ccccc23)cc1	12.3	-21.9	1.5	5.1	6.5	6.9	nt	nt	Mdm2-MdmX confirm=98.0*
CCC(=O)Nc1ccc2c(c1)C(=O)c1ccccc1C2=O	-287.0	-17.7	6.9	-65.1	-55.4	-171.0	nt	nt
CNc1ccc(Br)cc(C(=O)/C=C/c2cc(OC)ccc2OC)c1=O	43.1*	6.7	-12.3	9.8	-22.4	26.5	95.3*	88.2*
COc1ccc(/C=C2\SC(=O)N(CCCC(=O)Nc3ccc(C(=O)O)cc3)C2=O)cc1	84.5*	83.2*	4.8	10.5	72.8*	43.7	97.0*	90.6*
C[C@H](O)[C@H](O)[C@H]1CNc2nc(N)[nH]c(=O)c2N1	0.7	-4.1	9.0	18.2	-9.3	-12.6	nt	nt
CN(C)c1ncnc2c1ncn2C1OC(CO)C(O)C1O (stereo not drawn)	52.0*	-1.4	-43.0	45.7	-77.0	27.6	26.1	42.2
O=c1nc2ccccn2c2ccc(S(=O)(=O)N3CCCCC3)cc12	10.7	1.8	-4.9	-1.1	15.2	5.2	nt	nt
Cc1cc(O)c(C(=O)/C=C/c2ccc(Cl)cc2)c(=O)o1	-97.2	14.0	7.8	-20.4	-37.0	-119.2	nt	nt
Nc1nc(-c2ccco2)c(-c2ccco2)s1	10.7	23.7	-1.1	-3.7	8.6	1.0	nt	nt
CCCCCOc1ccc(/C=C/c2c([N+](=O)[O-])c(=O)n(C)c(=O)n2C)cc1	42.0*	40.0	10.4	0.2	14.1	31.0	11.6	0.8
O=C1c2ccccc2-c2onc3ccc(Oc4ccccc4)c1c23	-5.7	55.7*	-82.7*	85.3*	-6.7	104.4*	nt	nt	Mdm2-MdmX confirm=102.7*
Cc1ccnc(NC(=O)c2cc3cc(F)ccc3s2)c1	-229.0	41.5	-13.6	-3.8	-11.7	-237.7	nt	nt
Cc1ccccc1NC1=NC(=S)N(c2ccccc2)C12CCOC(C)(C)C2 (stereo not drawn)	-0.3	2.2	-29.9	12.1	-21.5	2.2	nt	nt
SMILES	HIF-2a block	TWEAK Fn14 block	KKLEB tox	CF NFkB inh	TROY NFkB inh	Peg3 promoter	HIF-2a inh conf	HIF-1a cs	others
COC(=O)c1[nH]c2c(c1C)C(=O)CC(c1ccccc1)C2 (stereo not drawn)	6.0	38.4	-28.7	42.5	13.8	14.7	nt	nt
Cn1c(/C=C/c2cccc([N+](=O)[O-])c2)c([N+](=O)[O-])c(=O)n(C)c1=O	45.4*	57.0*	5.2	46.3	22.4	32.4	38.5	57.5*
CNc1ccc(Br)cc(C(=O)/C=C/c2ccc(OC)cc2)c1=O	8.8	24.2	-4.4	-11.0	3.5	-6.7	nt	nt
CCOC(=O)C1CCCN(c2ncnc3c2cnn3-c2cccc(C)c2)C1 (stereo not drawn)	-27.9	39.8	3.7	-1.8	20.2	-23.6	nt	nt
Cc1ccc(C)c(OCc2ccc(C(=O)NN)o2)c1	40.1*	33.9	-0.5	-17.5	5.4	-1.9	28.6	-3.8
Cc1ccc(S(=O)(=O)c2ccc([N+](=O)[O-])cn2)cc1	83.3*	68.4*	-72.0*	96.1*	58.8*	106.8*	61.7*	64.5*	Mdm2-MdmX confirm=103.0*
C=C1C(=O)c2sccc2C(c2ccc(OC)c(OC)c2)C1COC(C)=O (stereo not drawn)	86.5*	100.1*	-91.5*	83.8*	69.3*	104.8*	99.3*	106.5*
CCC(C)(C)NC(=O)C(c1ccc(OC)cc1)N(C(=O)CCC(=O)Nc1cc(C)on1)c1ccc(OC)c(OC)c1 (stereo not drawn)	5.1	21.7	-1.6	-1.1	-6.7	5.4	nt	nt
CC(=O)CC1OC(=O)C(Br)=C1NCc1ccccc1 (stereo not drawn)	42.5*	37.0	-9.7	8.7	15.5	103.7*	16.6	75.5*
Cc1sc2ncnc(N3CCC(C(=O)Nc4cc(S(C)(=O)=O)ccc4Cl)CC3)c2c1C	41.4*	36.8	-1.7	44.9	41.4	32.7	-1.0	73.9*
CCc1ccc(NC(=O)COc2ccc(/C=C(/C#N)c3nc4ccccc4[nH]3)cc2OC)cc1	-0.5	7.2	-4.2	1.7	14.9	57.2*	nt	nt	Mdm2-MdmX confirm=89.0*
O=C(Nc1ccc2nc3n(c(=O)c2c1)CCCC3)c1cc([N+](=O)[O-])ccc1F	47.8*	89.5*	-22.5	47.5	80.5*	111.0*	24.9	105.0*	Mdm2-MdmX confirm=103.0*
CC[C@@H](C)[C@H](CN[C@H](CNC)C(C)C)NC[C@@H](C)c1ccc(CC(C)C)cc1	-0.9	-43.5	-10.3	3.2	-6.4	99.2*	nt	nt	Mdm2-MdmX confirm=103.0*
CCS(=O)(=O)c1ncc(Cl)c(C(=O)Nc2ccc(S(=O)(=O)N(C)c3ccccc3)cc2)n1	94.6*	99.6*	-96.9*	81.8*	88.2*	102.4*	99.4*	99.4*	Mdm2-MdmX confirm=103.0*
CCc1ccc(NC(=O)c2cc(-c3ccc(F)cc3)on2)cc1	-45.4	-5.7	0.9	-8.9	-11.3	-32.3	nt	nt
CCCn1c(=N)n(CC(=O)c2ccc(OCC(=O)OC)cc2)c2ccccc21	46.7*	-18.4	-14.9	-4.1	-17.5	6.1	2.6	4.1
